We go through 15 molecules from PubChem BioAssay.

Calls of active or inactive are those of the source.

Experiment [1] is described as follows: A549 cell viability effects, profiling panel, calcein-AM fluorescence, 48 h, basal (AID 1162). To be noted: higher = more signal.
A short description of experiment [2]: adipocyte viability effects, profiling panel, cell-based, 3T3-L1 adipocytes, calcein-AM fluorescence, 48 h, basal (AID 1163). To be noted: 3T3-L1 adipocytes viability, higher = more signal.
Experiment [3] in a line: HepG2 cell viability effects, profiling panel, calcein-AM fluorescence, 48 h, basal (AID 1164). Conditions: higher = more signal.
Experiment [4] can be described thus: MM1S cell viability effects, profiling panel, calcein-AM fluorescence, 48 h, basal (AID 1165).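 Further: viability of MM1S multiple myeloma cells under basal unstimulated conditions.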 To be noted: higher = more signal.
Experiment [5] can be described thus: basal RPMI8226 viability, no added stimulus, profiling panel, cell-based, calcein-AM fluorescence, 48 h, PK04 Diversity Set (AID 1166).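 Further: cells grown under basal conditions without added stimulus.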 Conditions: RPMI8226 myeloma viability, higher = more signal.
Experiment [6] can be described thus: basal HepG2 mitochondrial membrane potential changes, profiling panel, cell-based, JC-1 fluorescence, 24 h, 100 nL compound (AID 1167). To be noted: higher = more signal.
The nature of experiment [7]: basal 3T3-L1 adipocyte mitochondrial potential changes, profiling panel, cell-based, JC-1 fluorescence, 3T3-L1 adipocytes, 24 h, 100 nL compound (AID 1168). To be noted: JC-1 mitochondrial fluorescence, higher = more signal, called active from +8 up or from −8 down.
Experiment [8] in a line: basal RPMI8226 mitochondrial membrane potential changes, profiling panel, cell-based, JC-1 fluorescence, 24 h, 100 nL compound (AID 1169). Conditions: RPMI8226 myeloma, JC-1 mitochondrial potential fluorescence, higher = more signal.
Experiment [9] is described as follows: basal MM1S mitochondrial membrane potential changes, profiling panel, cell-based, JC-1 fluorescence, 24 h, 100 nL compound (AID 1170). To be noted: higher = more signal.
Experiment [10] is described as follows: A549 lung cancer cell viability effects, profiling panel, resazurin fluorescence, 24 h, PK04 Diversity Set (AID 1171). Conditions: higher = more signal, called active from +8 up or from −8 down. For orientation: Alamar Blue is a resazurin reagent that responds to reducing activity.
Further: test concentration not given here.

As for `O=[N+]([O-])c1ccc(C[n+]2ccc3ccc(O)cc3c2)o1`, the z-score is 1.21 in [1]; 0.233 in [2]; -0.489 in [3]; 0.216 in experiment [4]; 0.705 in experiment [5]; -1.43 in experiment [6]. In addition, the z-score in [7] is -0.157 (inactive); in experiment [8] it was -0.158; in experiment [9] it was 0.648; in experiment [10], -1.02 (inactive).

Regarding `CCOC(=O)C[C@H]1[C@H](OC(=O)c2ccccc2-c2ccccc2)[C@@H](NC(=O)C2CCCCC2)c2cc(OCCCO)ccc2N1C(=O)c1ccccc1`, the z-score is -0.675 in experiment [1]; 1.22 in [2]; -0.294 in [3]; -0.402 in experiment [4]; -1.33 in experiment [5]; 3.59 in experiment [6]. The z-score is 0.75 (inactive) in experiment [7], -0.545 in experiment [8], 0.109 in experiment [9] and -0.0403 (inactive) in [10].

As to `C=C(CCCC)C(=O)CC[C@@H](OC(C)=O)c1ccccc1OCCO`, the z-score is 0.509 in experiment [1]; -0.0795 in experiment [2]; -0.54 in [3]; -2.62 in [4]; -1.67 in [5]; -0.684 in [6]. Moreover, the z-score in experiment [7] is 1.08 (inactive); in [8], -0.76; in experiment [9], 0.93; in [10], 0.288 (inactive).

Consider `CN(C)C(=O)[C@@]1(Cc2ccccc2N=[N+]=[N-])N=C(c2ccc(OCCCO)cc2)O[C@H]1c1ccccc1CN=[N+]=[N-]`, for which the z-score was -0.996 in experiment [1]; 1.16 in experiment [2]; -1.23 in experiment [3]; -2.91 in experiment [4]; -3.39 in [5]; 2.17 in [6]. Moreover, the z-score in experiment [7] was 0.618 (inactive); in experiment [8], -0.904; in experiment [9] it was -0.679; in experiment [10], 0.276 (inactive).

In the case of `CN(C)CCCC[C@@H]1NC(=O)[C@@H]2C[C@H](C(=O)NCCCCCNC(=O)CS)[C@H](c3ccc(O)cc3)N2C1=O`, the z-score was 0.748 in experiment [1]; 0.387 in experiment [2]; -1.02 in [3]; -0.0855 in experiment [4]; 0.262 in experiment [5]; 1.61 in experiment [6]. Further, the z-score in [7] was 0.642 (inactive); in experiment [8], -0.238; in experiment [9], 0.422; in experiment [10], -0.207 (inactive).

Turning to `CO[C@H]1COC(=O)CC=C[C@H](C)[C@@H](OC)COC(=O)CC=C[C@@H]1C`, the z-score was 1.09 in [1]; 0.569 in [2]; 1.06 in experiment [3]; 0.244 in experiment [4]; 0.859 in experiment [5]; 1.36 in [6]. Moreover, the z-score is 0.425 (inactive) in experiment [7], -0.36 in [8], 0.758 in experiment [9] and 0.99 (inactive) in experiment [10].

For the molecule `NC(=O)NCC#Cc1ccc2c(c1)[C@]1(C(=O)N2)[C@H](c2ccccc2OCCO)N2[C@H](c3ccccc3)[C@H](c3ccccc3)OC(=O)[C@H]2[C@@H]1C(=O)N1CCN(c2ncccn2)CC1`, the z-score in [1] was -0.525; in experiment [2] it was 0.932; in [3] it was 0.238; in experiment [4] it was 0.147; in experiment [5] it was 0.598; in experiment [6] it was -1.48. In addition, the z-score is 1.08 (inactive) in [7], -0.356 in [8], -0.293 in experiment [9] and 0.157 (inactive) in experiment [10].

On to `C=CCNC(=O)[C@@H]1[C@H]2C(=O)O[C@H](c3ccccc3)[C@H](c3ccccc3)N2[C@H](c2ccc(OCCO)cc2)[C@@]12C(=O)N(C(=O)OCCOC)c1ccc(C#CC3(O)CCCCCC3)cc12`, for which the z-score in [1] was 0.0803; in experiment [2], 3.14; in [3] it was -1.53; in [4], -1.07; in [5], -1.16; in experiment [6], -1.43. The z-score in experiment [7] is 0.738 (inactive); in [8], -0.814; in experiment [9], -1.05; in [10], 0.338 (inactive).

For the molecule `C=C(CCCC)/C(=C/C[C@@H](OC(=O)c1ccncc1)c1ccc(CO)o1)c1cnc2ccccc2c1`, the z-score in [1] was 1.18; in experiment [2] it was 0.282; in experiment [3], -0.284; in experiment [4] it was -2.48; in [5], -1.18; in [6] it was -0.526. Besides, the z-score in experiment [7] was -0.586 (inactive); in experiment [8], -0.287; in experiment [9] it was 1; in experiment [10] it was -0.0271 (inactive).

As for `O=C(O)[C@@H]1Cc2c([nH]c3ccccc23)[C@@H](c2ccccc2)N1`, the z-score was 0.0265 in experiment [1]; 1.21 in experiment [2]; -0.55 in experiment [3]; 0.424 in experiment [4]; 0.519 in [5]; 0.516 in experiment [6]. Besides, the z-score in experiment [7] is -0.284 (inactive); in [8] it was -0.122; in experiment [9], 0.0857; in experiment [10] it was 0.216 (inactive).

`C#CCCCON=C1C[C@@H](O)[C@@H](O)[C@@H]2[C@@H]3C(=O)N(Cc4ccc5c(c4)OCO5)C(=O)[C@@H]3CC[C@H]12`: the z-score in [1] is 0.391; in experiment [2], -0.027; in experiment [3], -0.464; in experiment [4], 0.484; in [5], 0.0196; in experiment [6] it was -0.537. Also, the z-score in experiment [7] was -0.0334 (inactive); in experiment [8], -0.427; in [9], -0.778; in [10], 0.495 (inactive).

As to `C=C(C)[C@@H]1CC=C(C(O)C2C=CC3C(=O)NC(=O)C3N2Nc2ccccn2)CC1` (stereo not given in full), the z-score in [1] was -0.592; in [2] it was -1.11; in experiment [3] it was -0.914; in experiment [4], 0.0217; in experiment [5], -0.97; in experiment [6], -1.66. Moreover, the z-score in [7] is 0.344 (inactive); in experiment [8], 0.921; in experiment [9] it was -0.0607; in experiment [10], -0.981 (inactive).

Regarding `C=CCc1cccc([C@H]2N[C@H](C(=O)O)CC[C@@H]2C)c1`, the z-score in experiment [1] is 0.382; in experiment [2] it was 0.624; in [3], -0.484; in experiment [4], -0.543; in [5], 0.665; in [6], 0.489. Moreover, the z-score in [7] was -0.0728 (inactive); in [8], 0.602; in [9], 0.345; in [10] it was 0.553 (inactive).

In the case of `C[C@@H]1C=CCC(=O)OC[C@H]2O[C@@H](C=C[C@@H]2O)[C@H](C)C=CCC(=O)OC[C@H]2O[C@H]1C=C[C@@H]2O`, the z-score in experiment [1] was -0.883; in experiment [2] it was 1.15; in experiment [3] it was 0.158; in [4] it was 0.631; in [5], -1.99; in [6], 0.885. For the same molecule, the z-score was 0.902 (inactive) in experiment [7], -0.744 in [8], 0.92 in experiment [9] and -0.573 (inactive) in [10].

As to `CC(=O)NCCCC[C@@H]1NC(=O)[C@@H]2C[C@H](C(=O)NCCCCCCN(C)C)[C@H](c3ccc(O)cc3)N2C1=O`, the z-score is -0.378 in experiment [1]; 1.28 in experiment [2]; -1.04 in experiment [3]; -0.365 in experiment [4]; 0.495 in experiment [5]; 1.43 in [6]. The z-score in experiment [7] is 0.957 (inactive); in experiment [8] it was 0.641; in experiment [9], 0.925; in [10] it was 0.318 (inactive).
